The values below come from PubChem BioAssay (Tox21).

Values without a mark were called inactive. Inconclusive results are not listed. Activity calls are given as the source filed them. Unless noted, calls come from the whole dose curve; as a rule, active = well fitted curve in the direction sought with a large enough effect in the repeat runs; inconclusive = weak or mixed curves; inactive = no such curve, though single readings can be large; an effect the other way counts as inactive or inconclusive.

A short description of experiment [1]: qHTS assay to identify small molecule antagonists of the estrogen related receptor (ERR) signaling pathway from Tox21 library - cell viability counter screen (AID 1224834). Note: nearly all actives have a fitted effect of over 30% in size. The procedure, abridged: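 Cytotoxicity of test substances is gauged in the same ERR cells used for the antagonist screen, after 17.5 h of compound treatment at 37 C, by CellTiter-Fluor fluorescence measured after 30 min.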

Experiment [2] addresses Luciferin 4-monooxygenase (Photinus pyralis) (UniProt P08659). Kind of experiment: qHTS assay to identify small molecule inhibitors of firefly luciferase (AID 1224835). Note: nearly all actives have a fitted effect of over 25% in size. Note: potency is the fitted concentration of half-maximal effect. The procedure, abridged: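 Quantitative HTS format; KM concentrations of both substrates. Purified P. pyralis FLuc activity quantified from luminescence images.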
Experiment [3] is described as follows: qHTS assay to identify small molecule agonists of the constitutive androstane receptor (CAR) signaling pathway - cell viability counter screen (AID 1224836). Note: nearly all actives have a fitted effect of over 45% in size. The procedure, abridged:
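HepG2-CYP2B6-hCAR, 2500 cells/well, 4 h pre-incubation; cpd 15 conc + PK11195 0.75 uM final; 23 h, 37 C/5% CO2; CellTiter-Fluor, fluorescence.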

Experiment [4] is described as follows: qHTS assay to identify small molecule antagonists of the constitutive androstane receptor (CAR) signaling pathway - cell viability counter screen (AID 1224837). Note: nearly all actives have a fitted effect of over 45% in size. The procedure, abridged:
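Multiplexed cytotoxicity read-out for the CAR antagonist screen: double-stable HepG2-CYP2B6-hCAR cells co-treated with 50 nM CITCO (final) and compound over 15 concentrations, incubated 23 hr, then assessed by CellTiter-Fluor fluorescence.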

Experiment [5] concerns the target Nuclear receptor subfamily 1 group I member 3 (Homo sapiens) (UniProt Q14994). Briefly: qHTS assay to identify small molecule antagonists of the constitutive androstane receptor (CAR) signaling pathway (AID 1224838). Note: nearly all actives have a fitted effect of over 40% in size. The procedure, abridged:
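Compounds were titrated across 15 concentrations onto HepG2 cells double-stably expressing hCAR and a CYP2B6-2.2kb reporter, together with 50 nM CITCO (final). After 24 h at 37 C, luciferase activity was measured by luminescence.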

The target is the same in experiment [6]. Kind of experiment: qHTS assay to identify small molecule agonists of the constitutive androstane receptor (CAR) signaling pathway (AID 1224839).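 Note: HepG2 cells stably carrying human CAR and a CYP2B6 luciferase reporter; nearly all actives have a fitted effect of over 15% in size.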 The procedure, abridged:
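HepG2-CYP2B6-hCAR cells, 2500/well, 4 h pre-incubation; compounds 15 conc.; PK11195 0.75 uM final; 24 h, 37 C/5% CO2; ONE-Glo luciferase read.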

A short description of experiment [7]: qHTS assay to identify small molecule antagonists of the estrogen related receptor signaling pathway with the pleiotropic PPARgamma coactivator (PGC) from Tox21 10K library - cell viability counter screen (AID 1224840; active = well fitted cell-killing curve with a large enough effect in the repeat runs, not every such curve was filed as active; note: nearly all actives have a fitted effect of over 40% in size). The procedure, abridged: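 Step one, plate 2,000 PGC/ERR cells per well; step two, incubate 6 h at 37 C/5% CO2; step three, pin-transfer compounds; step four, incubate 17.5 h; step five, add CellTiter-Fluor and read fluorescence after 30 min.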

The nature of experiment [8]: qHTS assay to identify small molecule antagonists of the estrogen related receptor signaling pathway with the pleiotropic PPARgamma coactivator (PGC) from Tox21 10K library (AID 1224841; call rule not given here; note: actives are mostly falling curves and most rising ones were filed inactive; nearly all actives have a fitted effect of over 50% in size). The procedure, abridged:
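Antagonism in this quantitative HTS is taken from loss of luciferase signal in PGC/ERR cells. Cells (2,000/well) are treated with compounds in DMSO after a 6 h settling period and read by One-Glo luminescence after 18 h.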

Experiment [9] is described as follows: qHTS assay to identify small molecule agonists of the estrogen related receptor signaling pathway with the pleiotropic PPARgamma coactivator (PGC) from Tox21 10K library (AID 1224842). Note: nearly all actives have a fitted effect of over 15% in size. The procedure, abridged: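 PGC/ERR reporter cells (NTP line) were seeded 2,000 per well, rested 6 h at 37 C/5% CO2, then pin-dosed with compounds in DMSO for 18 h at 37 C; luciferase read by One-Glo luminescence after 30 min at room temperature.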

The target in experiment [10] is Thyrotropin receptor (Homo sapiens) (UniProt P16473). Kind of experiment: qHTS assay to identify small molecule agonists of the thyroid stimulating hormone receptor (TSHR) signaling pathway (AID 1224843; calls by dose curve; note: nearly all actives have a fitted effect of over 45% in size). The procedure, abridged:
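Cell line HEK293 with TSHR; density 800/well. Exposure 30 min RT. Readout HTRF cAMP (cAMP-d2/anti-cAMP-cryptate), 1 h RT before reading.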

A short description of experiment [11]: qHTS assay to identify small molecule agonists of the hypoxia (HIF-1) signaling pathway - cell viability counter screen (AID 1224844; calls by dose curve; note: nearly all actives have a fitted effect of over 50% in size). The procedure, abridged:
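Tox21 10K compounds were added to HRE-bla ME-180 cells (0.5% dialyzed FBS) and incubated 17 hrs at 37C; ATP-based CellTiter-Glo luminescence then reported cell viability in the same wells.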

A short description of experiment [12]: qHTS assay to identify small molecule agonists of H2AX (AID 1224845; active = well fitted activation curve with a large enough effect in the signal ratio in the repeat runs, not every such curve was filed as active; the % refers to the signal ratio). The procedure, abridged:
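Wild-type CHO-K1 cells plated overnight, then exposed 3 hr at 37C to compounds at 15 concentrations (0.76% DMSO). Lysed, then HTRF anti-pH2AX(S139)-cryptate/anti-H2AX-d2 detection after 24 hr at room temperature; emissions 665 and 620 nm.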

Experiment [13] in a line: qHTS assay to identify small molecule agonists of the hypoxia (HIF-1) signaling pathway (AID 1224846; active = well fitted activation curve with a large enough effect in the signal ratio in the repeat runs, not every such curve was filed as active; the % refers to the signal ratio). The procedure, abridged:
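Steps: seed ME-180 HRE-bla cells (2,000/well, 0.5% dialyzed FBS); incubate 5 hrs at 37C; pin-transfer compounds or DMSO; incubate 17 hrs; add LiveBLAzer B/G substrate CCF4-AM; measure reporter activation by FRET.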

A short description of experiment [14]: qHTS assay to identify small molecule antagonists of the estrogen related receptor (ERR) signaling pathway from Tox21 library (AID 1224848). Note: nearly all actives have a fitted effect of over 50% in size. The procedure, abridged: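 Screening used an ERR reporter line supplied by NTP, exposed for 18 h at 37 C to library compounds delivered in DMSO. Signal was luciferase luminescence developed with ONE-Glo at room temperature for 30 min.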

A short description of experiment [15]: qHTS assay to identify small molecule agonists of the estrogen related receptor (ERR) signaling pathway from Tox21 library (AID 1224849; calls by dose curve; note: nearly all actives have a fitted effect of over 15% in size). Particulars: ERR reporter cell line, ONE-Glo luciferase, 18 h; at 92.4 µM (top of the series) unless noted. The procedure, abridged:
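Agonist signal is luciferase luminescence from an ERR reporter cell line treated 18 h at 37 C with DMSO-dissolved compounds, read 30 min after ONE-Glo addition at room temperature.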

Experiment [16] is described as follows: qHTS RealTime-Glo MT Cell Viability Assay in HepG2 cells - 24 hour (AID 1224867). Note: nearly all actives have a fitted effect of over 50% in size. The procedure, abridged:
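HepG2 cells (600/well) were dispensed with RealTime-Glo reagents, incubated 5 h at 37 °C, then treated with compounds in DMSO for up to 40 h. Nonlytic NanoLuc luminescence reflecting viable cells was read at each stated time point.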

The nature of experiment [17]: qHTS RealTime-Glo MT Cell Viability Assay in HEK293 cells - 32 hour (AID 1224868). The procedure, abridged: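 HEK293 cells seeded with NanoLuc/prosubstrate reagent, rested 5 h at 37 C, then dosed and kept at 37 C up to 40 h. Nonlytic real-time luminescence from viable cells read at 0, 8, 16, 24, 32 and 40 h.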
A short description of experiment [18]: A CellTox Green Cytotoxicity Assay to monitor cytotoxicity in HEK293 cells - 0 hour (AID 1224869). Note: nearly all actives have a fitted effect of over 50% in size. The procedure, abridged: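 Cytotoxicity was tracked continuously in HEK293 cells by a DNA-binding dye excluded from viable cells. Compounds were transferred in DMSO 5 h after seeding; fluorescence was recorded at intervals up to 40 h.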
Experiment [19] is described as follows: qHTS RealTime-Glo MT Cell Viability Assay in HepG2 cells - 40 hour (AID 1224870). Note: nearly all actives have a fitted effect of over 50% in size. The procedure, abridged: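 HepG2 cells mixed with RealTime-Glo MT reagents (NanoLuc plus cell-permeant prosubstrate) were seeded at 600 cells/well, incubated 5 h at 37 C/5% CO2, then pinned with compounds in DMSO; nonlytic luminescence tracked viability during 40 h treatment.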

Experiment [20] is described as follows: qHTS assay to identify small molecule agonists of H2AX - cell viability counter screen (AID 1224847; calls by dose curve; note: top concentration of the series differs between compounds; nearly all actives have a fitted effect of over 30% in size). The procedure, abridged: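 Cells plated first: CHO-K1, 1000 per well in 10% FBS medium, incubated overnight at 37C. Then 15-point compound titration added (final DMSO 0.76%) for 3 hr. Finally CellTiter-Glo added and luminescence read.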
% is set by controls: 0 for no effect and ±100 for the full control effect.

Luciferin 4-monooxygenase (Photinus pyralis), sequence (P08659 whole entry, looked up): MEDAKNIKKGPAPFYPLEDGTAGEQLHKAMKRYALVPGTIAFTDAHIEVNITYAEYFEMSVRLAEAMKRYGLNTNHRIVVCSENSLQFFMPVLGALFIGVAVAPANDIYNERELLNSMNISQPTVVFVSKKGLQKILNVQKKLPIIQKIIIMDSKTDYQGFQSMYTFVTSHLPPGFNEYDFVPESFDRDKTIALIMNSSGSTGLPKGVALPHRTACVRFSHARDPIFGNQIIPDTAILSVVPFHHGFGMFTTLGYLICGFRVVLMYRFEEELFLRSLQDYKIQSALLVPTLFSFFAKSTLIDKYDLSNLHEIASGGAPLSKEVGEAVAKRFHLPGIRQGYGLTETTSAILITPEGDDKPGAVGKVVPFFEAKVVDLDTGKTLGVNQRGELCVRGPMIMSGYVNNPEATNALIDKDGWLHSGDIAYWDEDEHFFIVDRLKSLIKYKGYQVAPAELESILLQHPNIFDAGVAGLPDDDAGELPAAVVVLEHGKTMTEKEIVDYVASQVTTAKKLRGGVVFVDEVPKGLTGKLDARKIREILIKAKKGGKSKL
Thyrotropin receptor (Homo sapiens), sequence (P16473 whole entry, looked up): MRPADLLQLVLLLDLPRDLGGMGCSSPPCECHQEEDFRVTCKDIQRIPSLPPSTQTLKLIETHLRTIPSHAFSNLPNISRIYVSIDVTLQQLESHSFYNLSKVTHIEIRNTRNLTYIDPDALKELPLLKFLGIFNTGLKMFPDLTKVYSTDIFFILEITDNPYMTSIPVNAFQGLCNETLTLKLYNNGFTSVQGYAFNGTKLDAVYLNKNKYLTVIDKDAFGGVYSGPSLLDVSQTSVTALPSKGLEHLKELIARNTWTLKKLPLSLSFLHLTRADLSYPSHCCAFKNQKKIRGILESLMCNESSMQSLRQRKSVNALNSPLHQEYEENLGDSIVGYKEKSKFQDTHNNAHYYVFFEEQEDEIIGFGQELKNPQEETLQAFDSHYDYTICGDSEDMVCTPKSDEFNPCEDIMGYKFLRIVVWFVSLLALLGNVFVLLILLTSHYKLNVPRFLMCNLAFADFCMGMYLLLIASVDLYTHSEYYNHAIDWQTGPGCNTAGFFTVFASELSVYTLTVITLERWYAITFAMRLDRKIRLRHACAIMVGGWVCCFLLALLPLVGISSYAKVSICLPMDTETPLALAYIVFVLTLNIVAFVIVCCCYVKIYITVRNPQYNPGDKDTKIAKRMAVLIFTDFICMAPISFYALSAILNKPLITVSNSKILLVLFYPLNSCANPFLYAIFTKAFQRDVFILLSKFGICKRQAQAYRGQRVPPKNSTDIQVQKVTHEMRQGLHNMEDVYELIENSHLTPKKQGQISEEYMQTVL
Nuclear receptor subfamily 1 group I member 3 (Homo sapiens), sequence (Q14994 whole entry, looked up): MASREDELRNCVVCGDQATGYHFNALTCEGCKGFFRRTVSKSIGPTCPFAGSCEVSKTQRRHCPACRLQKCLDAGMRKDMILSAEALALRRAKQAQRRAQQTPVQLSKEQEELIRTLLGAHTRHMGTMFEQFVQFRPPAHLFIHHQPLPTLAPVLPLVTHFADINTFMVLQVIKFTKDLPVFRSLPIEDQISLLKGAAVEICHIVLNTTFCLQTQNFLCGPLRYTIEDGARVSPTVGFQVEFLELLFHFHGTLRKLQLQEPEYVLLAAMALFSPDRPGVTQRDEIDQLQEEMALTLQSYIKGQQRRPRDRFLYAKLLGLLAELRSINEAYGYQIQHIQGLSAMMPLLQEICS

With `COc1cc2[nH]c(=O)[nH]c(=O)c2cc1OC`, the Potency result in [1], in experiment [2], in [3], in [4], in [5] and in [6] was “inactive” each time. Besides, the Potency entry in experiment [7], in experiment [8], in experiment [9], in experiment [10], in [11] and in experiment [12] was “inactive” each time. For the same molecule, the Potency result in [14], in experiment [16], in experiment [17], in experiment [18] and in [19] was “inactive” throughout. Moreover, in experiment [13], the outcome was inactive. In addition, in [15], the activity change, positive = activation is 2.16% [at 42.5 µM].

As for `CN(C)CCOC1=Cc2ccccc2Sc2ccc(Cl)cc21`, the Potency result in [1], in experiment [2], in [3], in [4], in [5] and in experiment [6] was “inactive” each time. Besides, the Potency result in experiment [7], in experiment [8], in [9], in experiment [10], in [20] and in [17] was “inactive” each time. For the same molecule, in [18], the Potency entry was “inactive”. Further, the molecule was called inactive in experiment [13]. The activity change, positive = activation in experiment [15] was -11.9% [at 42.5 µM].

On to `C1COCO1`, for which the Potency result in experiment [1], in experiment [2], in experiment [3], in experiment [4], in experiment [5] and in experiment [6] was “inactive” each time. The Potency entry in experiment [7], in [8], in experiment [9], in experiment [10], in [11] and in experiment [20] was “inactive” each time. Besides, the Potency entry in [14], in experiment [17], in [18] and in experiment [19] was “inactive” in each case. For the same molecule, the call in experiment [13] was inactive. For the same molecule, the activity change, positive = activation in experiment [15] was -2.3%.

For the molecule `CN1C(=O)CC(C)(c2ccccc2)C1=O` (centres undefined), the Potency result in [1], in [2], in experiment [3], in experiment [4], in [5] and in experiment [6] was “inactive” in each case. Further, the Potency result in experiment [7], in experiment [8], in experiment [9], in experiment [10], in experiment [12] and in [20] was “inactive” throughout. Also, the Potency result in experiment [14], in [16], in [17], in experiment [18] and in [19] was “inactive” throughout. For the same molecule, the call in experiment [13] was inactive. For the same molecule, the activity change, positive = activation in [15] is 2.7% [at 42.5 µM].

`CCN(Cc1cccc(S(=O)(=O)O)c1)c1ccc(C(=C2C=CC(=[N+](CC)Cc3cccc(S(=O)(=O)[O-])c3)C=C2)c2ccccc2)cc1`: the Potency result in experiment [1], in experiment [3], in experiment [4], in experiment [5], in [6] and in experiment [7] was “inactive” in each case. Also, the Potency entry in experiment [8], in experiment [9], in experiment [10], in experiment [20], in [14] and in experiment [16] was “inactive” throughout. For the same molecule, the Potency entry in experiment [17], in experiment [18] and in [19] was “inactive” throughout. Further, the Potency in experiment [2] was 22.3 µM (active). Also, in experiment [13], the molecule was classed as inactive. Moreover, in [15], the activity change, positive = activation is 1.85% [at 42.5 µM].

As to `CCCCCCCCCCCCCCCCBr`, the viability change, negative = cytotoxic in experiment [1] was 0.749% [at 19 µM]; in experiment [3], 0.618% [at 19 µM]; in experiment [7], 7.8% [at 19 µM]. The activity change, negative = inhibition in [2] was 1.26% [at 23.6 µM]. For the same molecule, the activity change, negative = cytotoxicity in experiment [4] is -0.0926% [at 19 µM]; in experiment [11], -1.79% [at 15.8 µM]; in experiment [20] it was 2.27% [at 31.6 µM]; in experiment [16], 2.08% [at 15.8 µM]. Further, the activity, negative = inhibition in [5] was -0.414% [at 19 µM]; in [8], 36.1% [at 19 µM]; in [14], 8.88% [at 19 µM]. The activation is -0.821% [at 19 µM] in [6], 1.63% [at 19 µM] in experiment [9], -0.411% [at 19 µM] in experiment [10] and 0.309% [at 15.8 µM] in experiment [13]. Moreover, the activation (H2AX phosphorylation) in [12] is -0.41% [at 31.6 µM]. For the same molecule, the activity change, positive = activation in experiment [15] is 4.62% [at 19 µM]. Besides, the activity change, negative = cytotoxic is 4.73% [at 15.8 µM] in [17] and 2.22% [at 15.8 µM] in [19]. In experiment [18], the cytotoxicity was -1.2% [at 15.8 µM].
